Test results from PubChem BioAssay (EPA / NIEHS).
Some compounds were tested as several samples or in several runs, with calls that do not always agree. Active and inactive are the calls of the source. Rule for the calls: active = hit-call score of the fitted dose curve at least 0.9, where 1 is the maximum; inactive = score below 0.9.

Experiments:
CD69, CD69 (gene 969) = test: BSK_IMphg_CD69: BioMAP Diversity Plus: IMphg Assay for CD69 Biomarker Activity (AID 2284257); details: primary human endothelial cells with macrophages
Procedure, shortened: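 Human venular endothelial cells co-cultured with macrophages; CD69 quantified by ELISA 24 h after compound addition. Activity fitted in the positive direction relative to DMSO baseline; cytotoxicity tracked in parallel cultures via SRB total-protein staining.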

[1] = read-out: Eotaxin 3, CCL26 (gene 10344); test: BSK_BF4T_Eotaxin3: BioMAP Diversity Plus: BF4T Assay for Eotaxin 3 Biomarker Activity (AID 2284258); details: primary human bronchial epithelial cells with fibroblasts
Procedure, shortened: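 Co-culture of human bronchial epithelial cells and dermal fibroblasts, exposed to chemicals for 24 h versus DMSO. Eotaxin-3 quantified by ELISA; cytotoxicity checked in parallel cultures by sulforhodamine B total-protein staining.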

[2] = read-out: Monocyte Chemoattractant Protein-1 (MCP1), CCL2 (gene 6347); test: BSK_BF4T_MCP1: BioMAP Diversity Plus: BF4T Assay for Monocyte Chemoattractant Protein-1 (MCP1) Biomarker Activity (AID 2284259); details: primary human bronchial epithelial cells with fibroblasts
Procedure, shortened: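 Co-culture of bronchial epithelial cells and dermal fibroblasts dosed with chemical; MCP-1 measured by ELISA 24 h later. Activity fitted in positive direction versus DMSO; cytotoxicity checked by SRB staining in parallel cultures.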

[3] = read-out: Intercellular Adhesion Molecule 1 (ICAM1), ICAM1 (gene 3383); test: BSK_BF4T_ICAM1: BioMAP Diversity Plus: BF4T Assay for Intercellular Adhesion Molecule 1 (ICAM1) Biomarker Activity (AID 2284260); details: primary human bronchial epithelial cells with fibroblasts
Procedure, shortened: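 Co-culture of human bronchial epithelial cells and dermal fibroblasts exposed 24 h to chemical; cell-surface ICAM-1 quantified by ELISA. Parallel SRB total-protein staining assessed cytotoxicity; activity fitted relative to DMSO.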

[4] = read-out: Interleukin-8 (IL8), CXCL8 (gene 3576); test: BSK_MyoF_IL8: BioMAP Diversity Plus: MyoF Assay for Interleukin-8 (IL8) Biomarker Activity (AID 2284261); details: primary human lung fibroblasts
Procedure, shortened: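 ELISA read-out of IL-8 from primary human lung fibroblasts, 24 h post-dose; positive-direction curve fitting relative to DMSO vehicle baseline.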

CD90, THY1 (gene 7070) = test: BSK_BF4T_CD90: BioMAP Diversity Plus: BF4T Assay for CD90 Biomarker Activity (AID 2284262); details: primary human bronchial epithelial cells with fibroblasts
Procedure, shortened: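 Co-culture of human bronchial epithelial cells and dermal fibroblasts, 24 h compound exposure. Cell-surface CD90 measured by ELISA relative to DMSO; parallel SRB total-protein staining for cytotoxicity.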

[5] = read-out: Interleukin-8 (IL8), CXCL8 (gene 3576); test: BSK_BF4T_IL8: BioMAP Diversity Plus: BF4T Assay for Interleukin-8 (IL8) Biomarker Activity (AID 2284263); details: primary human bronchial epithelial cells with fibroblasts
Procedure, shortened: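 Human bronchial epithelial cells with dermal fibroblasts co-culture; IL-8 measured by ELISA 24 hours after dosing, fitted vs DMSO. Cytotoxicity tracked in parallel cultures by SRB total-protein staining.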

[6] = read-out: Interleukin-1 alpha (IL1a), IL1A (gene 3552); test: BSK_BF4T_IL1a: BioMAP Diversity Plus: BF4T Assay for Interleukin-1 alpha (IL1a) Biomarker Activity (AID 2284264); details: primary human bronchial epithelial cells with fibroblasts
Procedure, shortened: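 Human bronchial epithelial cells co-cultured with dermal fibroblasts, dosed and read at 24 h. Secreted/surface IL-1α quantified by ELISA; gain-of-signal fitted relative to DMSO baseline. Parallel SRB total-protein staining tracked cytotoxicity.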

Decorin, DCN (gene 1634) = test: BSK_MyoF_Decorin: BioMAP Diversity Plus: MyoF Assay for Decorin Biomarker Activity (AID 2284265); details: primary human lung fibroblasts
Procedure, shortened: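 Human lung fibroblasts in the MyoF system were exposed to compound for 24 h, after which decorin was quantified by ELISA. Activity was fitted in the positive direction relative to DMSO negative control.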

KRT18 (gene 3875) = test: BSK_BF4T_Keratin818: BioMAP Diversity Plus: BF4T Assay for Keratin 818 Biomarker Activity (AID 2284266); details: primary human bronchial epithelial cells with fibroblasts
Procedure, shortened: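 Co-culture of human bronchial epithelial cells and dermal fibroblasts, chemical exposure 24 h. Keratin 8/18 measured by ELISA; positive-direction fit vs DMSO. SRB total protein run in parallel cultures for cytotoxicity.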

[7] = BSK_MyoF_SRB: Viability Assessment in the BioMAP Diversity Plus: MyoF Assay (AID 2284267); details: primary human lung fibroblasts;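 note: total protein by SRB absorbance in parallel cultures as cytotoxicity measure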
Procedure, shortened: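 Human lung fibroblasts, 24 h after chemical dosing; total protein measured by 0.1% sulforhodamine B staining after 10% TCA fixation, read at 560 nm, fitted relative to DMSO baseline.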

[8] = read-out: Matrix Metallopeptidase 1 (MMP1), MMP1 (gene 4312); test: BSK_MyoF_MMP1: BioMAP Diversity Plus: MyoF Assay for Matrix Metallopeptidase 1 (MMP1) Biomarker Activity (AID 2284268); details: primary human lung fibroblasts
Procedure, shortened: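 ELISA readout of MMP1 in primary human lung fibroblast cultures, 24 h post-dosing. Gain of signal versus DMSO vehicle control defines activity. Parallel SRB staining (0.1% after 10% TCA fixation, 560 nm) flags overt cytotoxicity.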

[9] = read-out: TIMP metallopeptidase inhibitor 1 (TIMP1), TIMP1 (gene 7076); test: BSK_MyoF_TIMP1: BioMAP Diversity Plus: MyoF Assay for TIMP metallopeptidase inhibitor 1 (TIMP1) Biomarker Activity (AID 2284269); details: primary human lung fibroblasts
Procedure, shortened: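 Primary human lung fibroblasts, MyoF multiplex system; chemical exposure 24 h; TIMP-1 by ELISA; positive fitting direction vs DMSO control.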

[10] = read-out: Matrix Metallopeptidase 1 (MMP1), MMP1 (gene 4312); test: BSK_BF4T_MMP1: BioMAP Diversity Plus: BF4T Assay for Matrix Metallopeptidase 1 (MMP1) Biomarker Activity (AID 2284270); details: primary human bronchial epithelial cells with fibroblasts
Procedure, shortened: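 Co-culture of human bronchial epithelial cells and dermal fibroblasts; MMP-1 levels measured by ELISA 24 hours after chemical dosing, relative to DMSO. Cytotoxicity checked in parallel cultures by SRB total-protein staining.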

[11] = read-out: Matrix Metallopeptidase 3 (MMP3), MMP3 (gene 4314); test: BSK_BF4T_MMP3: BioMAP Diversity Plus: BF4T Assay for Matrix Metallopeptidase 3 (MMP3) Biomarker Activity (AID 2284271); details: primary human bronchial epithelial cells with fibroblasts
Procedure, shortened: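 Co-culture of human bronchial epithelial cells and dermal fibroblasts dosed 24 h; MMP-3 measured by ELISA, positive-direction fit versus DMSO. Cytotoxicity tracked by SRB total-protein staining (560 nm) in parallel cultures.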

[12] = read-out: Tissue plasminogen activator (tPA), PLAT (gene 5327); test: BSK_BF4T_tPA: BioMAP Diversity Plus: BF4T Assay for Tissue plasminogen activator (tPA) Biomarker Activity (AID 2284272); details: primary human bronchial epithelial cells with fibroblasts
Procedure, shortened: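 tPA level quantified by ELISA at 24 h post-treatment in bronchial epithelial/dermal fibroblast co-cultures, gain of signal scored against DMSO baseline. Parallel cultures stained with 0.1% SRB (560 nm) to flag overt cytotoxicity.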

[13] = read-out: Plasminogen Activator Inhibitor-1 (PAI1), SERPINE1 (gene 5054); test: BSK_BF4T_PAI1: BioMAP Diversity Plus: BF4T Assay for Plasminogen Activator Inhibitor-1 (PAI1) Biomarker Activity (AID 2284273); details: primary human bronchial epithelial cells with fibroblasts
Procedure, shortened: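 Co-culture of human bronchial epithelial cells and dermal fibroblasts exposed to compound for 24 h. PAI-1 measured by ELISA; activity fitted in positive direction versus DMSO. Parallel SRB staining assessed overt cytotoxicity.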

[14] = BSK_BF4T_SRB: Viability Assessment in the BioMAP Diversity Plus: BF4T Assay (AID 2284274); details: primary human bronchial epithelial cells with fibroblasts
Procedure, shortened: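 Co-culture of human bronchial epithelial cells and dermal fibroblasts (BioMAP BF4T) exposed 24 h. Total protein by sulforhodamine B staining (0.1% SRB after 10% TCA fixation, 560 nm) in parallel cultures; fitted vs DMSO.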

[15] = read-out: urokinase Plasminogen Activator (uPA), PLAU (gene 5328); test: BSK_BF4T_uPA: BioMAP Diversity Plus: BF4T Assay for urokinase Plasminogen Activator (uPA) Biomarker Activity (AID 2284275); details: primary human bronchial epithelial cells with fibroblasts
Procedure, shortened: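 Co-culture of human bronchial epithelial cells and dermal fibroblasts; uPA quantified by ELISA 24 hours after dosing, fitted relative to DMSO. Parallel SRB total-protein staining assessed overt cytotoxicity.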

[16] = read-out: Matrix Metallopeptidase 9 (MMP9), MMP9 (gene 4318); test: BSK_BF4T_MMP9: BioMAP Diversity Plus: BF4T Assay for Matrix Metallopeptidase 9 (MMP9) Biomarker Activity (AID 2284276); details: primary human bronchial epithelial cells with fibroblasts
Procedure, shortened: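 Co-culture of human bronchial epithelial cells and dermal fibroblasts dosed for 24 h; MMP-9 quantified by ELISA and fitted upward versus DMSO. Cytotoxicity monitored in parallel cultures by SRB total-protein staining at the biomarker time point.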

Measured: AC50

Cn1cnc([N+](=O)[O-])c1Sc1ncnc2nc[nH]c12
active: [12] 7.93 µM
inactive: CD69, CD69 (gene 969) | [1] | [2] | [3] | [4] | CD90, THY1 (gene 7070) | [5] | [6] | Decorin, DCN (gene 1634) | KRT18 (gene 3875) | [7] | [8] | [9] | [10] | [11] | [12] | [13] | [14] | [15] | [16]
